The text below walks through data of ChEMBL document CHEMBL3988442, “University of Dundee, Small-Polar-MMV Screening Library” (2021).

Parameters in all cases: scale not given: direction of the effect not stated beside the values
The target of experiment [1] is Protein translocase subunit SecA (Escherichia coli (strain K12)) (UniProt P10408). Description: Assay to Identify E. coli SecA ATPase Inhibitors. The note with it: 30 µM. Type of experiment: functional.
In experiment [2] the target is T1, Ubiquitin-activating enzyme e1, putative (Leishmania donovani (strain BPK282A1)) (UniProt E9BSI1).
T1 sequence (whole entry): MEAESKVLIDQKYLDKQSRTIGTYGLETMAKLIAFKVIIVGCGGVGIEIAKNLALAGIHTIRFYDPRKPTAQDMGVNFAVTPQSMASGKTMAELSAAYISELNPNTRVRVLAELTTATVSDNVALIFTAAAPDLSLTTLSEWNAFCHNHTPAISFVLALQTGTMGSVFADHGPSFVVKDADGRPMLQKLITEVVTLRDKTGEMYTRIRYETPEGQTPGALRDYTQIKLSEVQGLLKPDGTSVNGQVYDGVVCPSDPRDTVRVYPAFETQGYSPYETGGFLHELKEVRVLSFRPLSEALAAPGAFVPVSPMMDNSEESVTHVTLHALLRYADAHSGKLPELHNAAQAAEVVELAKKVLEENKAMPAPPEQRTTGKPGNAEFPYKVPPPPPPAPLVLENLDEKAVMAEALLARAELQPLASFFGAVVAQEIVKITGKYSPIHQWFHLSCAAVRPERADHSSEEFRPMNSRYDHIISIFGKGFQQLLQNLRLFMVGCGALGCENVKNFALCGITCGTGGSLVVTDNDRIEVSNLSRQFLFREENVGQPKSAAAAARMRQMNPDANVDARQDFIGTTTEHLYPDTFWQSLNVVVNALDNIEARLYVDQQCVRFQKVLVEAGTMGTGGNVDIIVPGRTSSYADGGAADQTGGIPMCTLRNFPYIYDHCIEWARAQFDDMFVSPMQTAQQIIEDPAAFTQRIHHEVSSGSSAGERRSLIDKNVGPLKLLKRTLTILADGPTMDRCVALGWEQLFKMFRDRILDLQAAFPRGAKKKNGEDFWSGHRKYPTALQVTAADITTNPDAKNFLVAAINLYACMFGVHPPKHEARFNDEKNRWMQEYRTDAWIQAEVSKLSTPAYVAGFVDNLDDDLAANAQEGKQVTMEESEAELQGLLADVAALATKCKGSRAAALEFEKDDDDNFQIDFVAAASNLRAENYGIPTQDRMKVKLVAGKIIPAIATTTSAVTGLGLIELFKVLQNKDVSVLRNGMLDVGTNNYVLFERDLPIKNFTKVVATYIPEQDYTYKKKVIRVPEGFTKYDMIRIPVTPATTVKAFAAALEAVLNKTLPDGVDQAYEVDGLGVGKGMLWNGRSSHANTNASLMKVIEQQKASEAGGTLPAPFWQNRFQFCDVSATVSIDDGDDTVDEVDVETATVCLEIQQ
The experiment is described as follows: Leishmania donovani Ubiquitin Activating Enzyme (LdE1). The note with it: 30 µM. Type of experiment: functional.

Experiment [3] concerns the target AMP-activated protein kinase, AMPK (Homo sapiens) (UniProt P54646+O43741+P54619+Q9UGJ0+Q9Y478+Q13131+Q9UGI9). Description: AMP-dependent Kinase enzyme assay. An in vitro enzyme assay that detects ADP turnover that is directly proportional to AMPK activity. This uses naive AMPK that is activated during the assay with MK-8722. Type of experiment: functional. The note with it: 30 µM.

The target of experiment [4] is Sialic acid-binding Ig-like lectin 9 (Homo sapiens) (UniProt Q9Y336). Description: Hs-Siglec9 ALPHAscreen SOP 20170721. The conditions noted are these: 10 µM.
In a further experiment the test system is Trypanosoma cruzi. Description: Trypanosoma cruzi phosphomannomutase and mannose-1-phosphate guanylyltransferase assay. The conditions noted are these: 10 µM. Type of experiment: functional.
The target of experiment [5] is T2, Arginase-2, mitochondrial (Homo sapiens) (UniProt P78540).
T2 sequence (whole entry): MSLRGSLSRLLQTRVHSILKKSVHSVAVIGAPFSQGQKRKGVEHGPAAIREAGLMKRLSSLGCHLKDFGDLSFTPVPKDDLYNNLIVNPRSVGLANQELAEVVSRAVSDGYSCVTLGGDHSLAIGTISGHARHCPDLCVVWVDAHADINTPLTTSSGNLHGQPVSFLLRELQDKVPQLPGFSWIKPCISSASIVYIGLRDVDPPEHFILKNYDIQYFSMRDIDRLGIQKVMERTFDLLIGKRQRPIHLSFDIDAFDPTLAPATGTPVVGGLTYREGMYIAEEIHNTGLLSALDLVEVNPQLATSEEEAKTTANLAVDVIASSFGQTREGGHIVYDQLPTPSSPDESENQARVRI
The experiment is described as follows: in vitro enzyme assay to detect the production of urea directly proportional to the activity of Arginase II. Further: in the data most compounds retested in dose-response had high values. Type of experiment: functional. The conditions noted are these: 33.3 µM.

Experiment [6] addresses T3, Proteasome subunit beta (Trypanosoma cruzi) (UniProt O96673).
T3 sequence (whole entry): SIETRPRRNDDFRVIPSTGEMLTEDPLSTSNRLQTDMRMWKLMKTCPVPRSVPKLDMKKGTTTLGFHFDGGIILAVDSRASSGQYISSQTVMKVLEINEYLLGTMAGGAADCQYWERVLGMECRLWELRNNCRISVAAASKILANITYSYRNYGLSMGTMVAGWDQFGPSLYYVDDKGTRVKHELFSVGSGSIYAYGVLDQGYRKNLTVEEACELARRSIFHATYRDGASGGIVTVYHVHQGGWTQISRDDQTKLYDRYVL
Description: Trypanosoma cruzi proteasome chymotrypsin-like activity (TcProtChymo) assay. Further: in the data most compounds retested in dose-response had high values. Type of experiment: functional. The conditions noted are these: 9.37 µM.

The species entered for the next experiment is Homo sapiens. Description: To identify inhibition of the IFN signalling (Jak-Stat) pathway via expression of an eGFP reporter gene under the control of an IFN-stimulated response element (ISRE) containing MxA promoter. The format is functional. The conditions noted are these: 30 µM.
In experiment [7] the target is T4, Tyrosyl-tRNA synthetase, putative (Trypanosoma cruzi (strain CL Brener)) (UniProt Q4DSP6).
T4 sequence (whole entry): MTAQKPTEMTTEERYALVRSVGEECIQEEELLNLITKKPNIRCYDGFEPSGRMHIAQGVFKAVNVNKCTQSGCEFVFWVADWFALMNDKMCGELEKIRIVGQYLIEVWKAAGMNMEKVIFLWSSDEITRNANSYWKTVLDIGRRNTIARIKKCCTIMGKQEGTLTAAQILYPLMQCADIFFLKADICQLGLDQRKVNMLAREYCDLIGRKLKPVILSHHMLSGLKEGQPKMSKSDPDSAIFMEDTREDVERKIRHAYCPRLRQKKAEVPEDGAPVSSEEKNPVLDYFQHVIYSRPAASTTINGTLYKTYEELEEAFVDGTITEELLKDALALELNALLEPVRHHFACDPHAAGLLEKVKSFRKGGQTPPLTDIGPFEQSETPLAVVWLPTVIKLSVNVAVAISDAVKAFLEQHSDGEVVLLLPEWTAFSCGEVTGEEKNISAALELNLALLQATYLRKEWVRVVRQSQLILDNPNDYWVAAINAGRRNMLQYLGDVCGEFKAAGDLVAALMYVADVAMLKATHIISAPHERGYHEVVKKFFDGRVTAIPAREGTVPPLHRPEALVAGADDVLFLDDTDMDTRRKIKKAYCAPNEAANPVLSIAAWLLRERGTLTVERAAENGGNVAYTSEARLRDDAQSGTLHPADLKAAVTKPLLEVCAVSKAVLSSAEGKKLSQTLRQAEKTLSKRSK
The experiment is described as follows: Trypanosoma cruzi tyrosyl tRNA synthetase (TcYRS) _High Tyrosine SOP. Further: in the data most compounds retested in dose-response had high values. Type of experiment: functional. The conditions noted are these: 30 µM.

Experiment [8] deals with T4, Tyrosyl-tRNA synthetase, putative (Trypanosoma cruzi (strain CL Brener)). Description: Trypanosoma cruzi tyrosyl tRNA synthetase (TcYRS) SOP. Type of experiment: functional. The conditions noted are these: 30 µM.
Experiment [9] deals with Chromo domain-containing protein 1 (Saccharomyces cerevisiae (strain ATCC 204508 / S288c) (Baker's yeast)) (UniProt P32657). Description: ScCHD-1 Enzyme Inhibition Assay. Further: in the data most compounds retested in dose-response had high values. The format is functional. The conditions noted are these: 30 µM.

The structures appear in SMILES notation. For some assays here: Potency and affinity values are given separately.

Chain of Sialic acid-binding Ig-like lectin 9 (Homo sapiens) (Q9Y336 whole entry): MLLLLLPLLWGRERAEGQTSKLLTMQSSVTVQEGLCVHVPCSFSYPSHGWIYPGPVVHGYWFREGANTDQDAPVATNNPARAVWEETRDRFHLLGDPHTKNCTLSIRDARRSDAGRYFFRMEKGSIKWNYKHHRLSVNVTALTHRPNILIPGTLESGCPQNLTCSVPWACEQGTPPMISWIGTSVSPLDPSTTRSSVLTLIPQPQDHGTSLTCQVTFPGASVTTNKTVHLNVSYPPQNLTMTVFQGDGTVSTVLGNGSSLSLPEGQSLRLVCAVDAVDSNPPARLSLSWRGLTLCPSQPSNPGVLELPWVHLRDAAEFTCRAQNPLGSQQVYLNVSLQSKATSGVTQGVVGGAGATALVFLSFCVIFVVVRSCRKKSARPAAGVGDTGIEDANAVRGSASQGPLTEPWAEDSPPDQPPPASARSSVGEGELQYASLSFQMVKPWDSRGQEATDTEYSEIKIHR
Chain of Protein translocase subunit SecA (Escherichia coli (strain K12)) (P10408 whole entry): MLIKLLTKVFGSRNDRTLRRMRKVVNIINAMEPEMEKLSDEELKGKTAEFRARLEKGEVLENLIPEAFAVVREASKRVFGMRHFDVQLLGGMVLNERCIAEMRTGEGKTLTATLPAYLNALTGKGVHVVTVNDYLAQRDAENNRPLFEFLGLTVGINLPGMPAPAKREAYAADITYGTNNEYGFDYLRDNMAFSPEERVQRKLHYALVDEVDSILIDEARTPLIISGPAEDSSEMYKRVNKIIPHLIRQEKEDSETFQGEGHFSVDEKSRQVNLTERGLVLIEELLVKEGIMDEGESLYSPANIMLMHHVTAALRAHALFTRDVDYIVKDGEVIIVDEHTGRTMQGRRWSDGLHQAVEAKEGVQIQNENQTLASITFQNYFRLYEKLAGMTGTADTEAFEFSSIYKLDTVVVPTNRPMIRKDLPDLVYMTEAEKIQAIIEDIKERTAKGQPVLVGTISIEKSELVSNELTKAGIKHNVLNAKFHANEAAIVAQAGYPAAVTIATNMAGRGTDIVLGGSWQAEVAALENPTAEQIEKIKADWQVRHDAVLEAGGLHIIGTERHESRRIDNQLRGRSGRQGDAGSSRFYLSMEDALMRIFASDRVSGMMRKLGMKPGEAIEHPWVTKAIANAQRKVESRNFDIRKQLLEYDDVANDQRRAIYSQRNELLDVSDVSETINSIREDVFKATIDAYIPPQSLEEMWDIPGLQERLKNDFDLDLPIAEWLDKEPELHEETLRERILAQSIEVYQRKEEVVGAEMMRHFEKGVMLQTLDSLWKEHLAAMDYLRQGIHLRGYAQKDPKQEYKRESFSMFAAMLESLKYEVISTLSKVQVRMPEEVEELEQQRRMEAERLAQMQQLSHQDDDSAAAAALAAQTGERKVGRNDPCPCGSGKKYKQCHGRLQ
Chain of Chromo domain-containing protein 1 (Saccharomyces cerevisiae (strain ATCC 204508 / S288c) (Baker's yeast)) (P32657 whole entry, the tested form may be a part): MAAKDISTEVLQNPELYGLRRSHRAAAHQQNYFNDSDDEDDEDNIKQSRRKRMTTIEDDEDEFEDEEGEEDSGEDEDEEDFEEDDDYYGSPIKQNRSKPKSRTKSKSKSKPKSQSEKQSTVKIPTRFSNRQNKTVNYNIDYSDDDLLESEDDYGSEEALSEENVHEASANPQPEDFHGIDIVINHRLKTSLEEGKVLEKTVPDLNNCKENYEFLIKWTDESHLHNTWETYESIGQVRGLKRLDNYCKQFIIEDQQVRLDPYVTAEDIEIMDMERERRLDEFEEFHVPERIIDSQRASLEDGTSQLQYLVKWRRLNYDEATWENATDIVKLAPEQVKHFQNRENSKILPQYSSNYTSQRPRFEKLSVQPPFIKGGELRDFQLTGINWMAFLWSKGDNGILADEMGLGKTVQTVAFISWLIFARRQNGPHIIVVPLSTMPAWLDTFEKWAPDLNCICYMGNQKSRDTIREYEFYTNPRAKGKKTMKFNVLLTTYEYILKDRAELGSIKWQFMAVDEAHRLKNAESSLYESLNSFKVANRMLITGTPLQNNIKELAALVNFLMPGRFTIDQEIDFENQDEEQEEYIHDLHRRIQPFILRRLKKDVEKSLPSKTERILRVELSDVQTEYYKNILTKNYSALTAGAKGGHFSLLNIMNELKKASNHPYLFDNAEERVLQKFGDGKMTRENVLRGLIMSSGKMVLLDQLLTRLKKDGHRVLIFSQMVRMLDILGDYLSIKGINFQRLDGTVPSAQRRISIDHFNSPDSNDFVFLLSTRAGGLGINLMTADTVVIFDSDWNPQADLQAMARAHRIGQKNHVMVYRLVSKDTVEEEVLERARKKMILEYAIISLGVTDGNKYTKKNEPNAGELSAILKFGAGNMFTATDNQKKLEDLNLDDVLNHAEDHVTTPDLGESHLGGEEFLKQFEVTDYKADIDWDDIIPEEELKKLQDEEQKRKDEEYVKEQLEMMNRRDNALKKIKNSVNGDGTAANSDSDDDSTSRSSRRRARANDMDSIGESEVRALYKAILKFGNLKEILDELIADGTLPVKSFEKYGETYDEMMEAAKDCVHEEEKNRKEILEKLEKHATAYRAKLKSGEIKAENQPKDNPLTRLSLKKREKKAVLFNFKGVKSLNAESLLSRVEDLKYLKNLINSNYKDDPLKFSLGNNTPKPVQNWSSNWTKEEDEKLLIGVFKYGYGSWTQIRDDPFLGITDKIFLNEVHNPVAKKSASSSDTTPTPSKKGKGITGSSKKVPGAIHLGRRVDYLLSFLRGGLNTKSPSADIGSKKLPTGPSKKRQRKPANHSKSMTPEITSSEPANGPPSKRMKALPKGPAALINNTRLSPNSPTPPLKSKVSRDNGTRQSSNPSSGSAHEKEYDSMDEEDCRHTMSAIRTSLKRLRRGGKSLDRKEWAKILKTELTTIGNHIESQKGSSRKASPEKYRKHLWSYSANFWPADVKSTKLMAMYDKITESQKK

Consider `CC1CN(C)c2ccccc2CN1C(=O)CSc1ccncc1` (stereo not given), for which the Percent Effect in [1] was -1.53%; in experiment [2] it was 11%; in experiment [3] it was 2.54%; in experiment [4], 1.63%; in the experiment on Trypanosoma cruzi it was 0.783%; in experiment [5] it was 2.73%. The Percent Effect in experiment [6] was 2.48%; in the experiment listed under Homo sapiens it was 17.3%; in experiment [7], 6.45%; in [8], 7.5%; in experiment [9], -6.19%.

As to `CC(=O)N1CCC2(CCCN(C(=O)c3ccccc3)C2)C1` (stereo not given), the Percent Effect is -2.42% in [1]; 0% in experiment [2]; 11% in experiment [3]; -1.1% in experiment [4]; -1.57% with Trypanosoma cruzi; 3.03% in experiment [5]. Further, the Percent Effect is 1.85% in experiment [6]; -0.0486% in the experiment filed under Homo sapiens; 2.13% in experiment [7]; 1.28% in experiment [8]; 5.13% in [9].

On to `c1cncc(C2COC3(CCN(CC4CC4)CC3)C2)c1` (stereo not given), for which the Percent Effect was -5.88% in experiment [1]; 5.41% in experiment [2]; 0.748% in [3]; -4.23% in [4]; -1.17% with Trypanosoma cruzi; 4.58% in experiment [5]. Further, the Percent Effect in experiment [6] was 12.9%; in the experiment filed under Homo sapiens it was -13.5%; in experiment [7], 8.91%; in experiment [8], 1.22%; in [9], -3.69%.

For the molecule `CC(C)C(=O)NCCCn1ncc2c(Cl)cccc21`, the Percent Effect is -4.7% in experiment [1]; 10.4% in experiment [2]; 1.13% in experiment [3]; 17.2% in experiment [4]; 5.61% in the experiment with Trypanosoma cruzi; -8.28% in experiment [5]. Besides, the Percent Effect in [6] was 4.33%; in the experiment listed under Homo sapiens it was -1.52%; in experiment [7] it was 5.38%; in [8] it was 11.1%; in [9], -3.62%.

For `O=C(C1CC=CC1)N1C[C@@H]2[C@@H](C1)OCC(=O)N2Cc1cccnc1`, the Percent Effect in [1] is -2.28%; in experiment [2], -2.6%; in experiment [3], 12.1%; in [4], 3.67%; with Trypanosoma cruzi, 0.888%; in experiment [5], -3.23%. The Percent Effect was 0.87% in experiment [6]; 15% in the experiment listed under Homo sapiens; 2.12% in [7]; 6.41% in experiment [8]; -4.72% in experiment [9].

Take `CCc1cnc2c(c1NCc1ccncc1)c(=O)n(C)c(=O)n2C`: the Percent Effect in [1] was 0.985%; in [2] it was 8.22%; in experiment [3], -0.992%; in experiment [4], -0.488%; with Trypanosoma cruzi, -4.5%; in experiment [5] it was 5%. In addition, the Percent Effect in experiment [6] is 13.1%; in the experiment filed under Homo sapiens, 14.7%; in experiment [7], 6.45%; in experiment [8], 10%; in experiment [9] it was -4.37%.

Take `O=c1cc2c(nn1CN1CCOCC1)CCC2`: the Percent Effect was -2.09% in experiment [1]; 14.7% in experiment [2]; -2.08% in experiment [3]; -0.0396% in experiment [4]; -0.786% with Trypanosoma cruzi; -6.87% in experiment [5]. Further, the Percent Effect in experiment [6] was 11.3%; in the experiment filed under Homo sapiens it was 14.3%; in experiment [7], 6.35%; in experiment [8], 15.4%; in experiment [9], -8.17%.

For `CC(C)C(=O)N1CCN(Cc2cc(-c3ccncc3)nn2C)CC1`, the Percent Effect was -5.03% in experiment [1]; 12.2% in experiment [2]; -0.905% in experiment [3]; 1.54% in [4]; 3.75% in the experiment with Trypanosoma cruzi; -3.48% in experiment [5]. Besides, the Percent Effect in experiment [6] was 8.89%; in the experiment filed under Homo sapiens, 0.905%; in experiment [7], -5.38%; in experiment [8], 11.7%; in experiment [9] it was -13.7%.

On to `CNC(=O)CS(=O)(=O)C1CCN(S(=O)(=O)c2c(F)cccc2F)CC1`, for which the Percent Effect in experiment [1] was -2.05%; in experiment [2] it was -2.74%; in experiment [3], 6.92%; in experiment [4], 0.634%; in the experiment on Trypanosoma cruzi, 5.68%; in [5] it was -1.82%. Further, the Percent Effect was 3.9% in experiment [6]; -17.8% in the experiment listed under Homo sapiens; 1.07% in [7]; 0% in experiment [8]; -1.05% in [9].

Regarding `NCC(=O)N1CCCC(c2cncc(Nc3ncccn3)n2)C1` (stereo not given), the Percent Effect in experiment [1] is -3.81%; in experiment [2] it was 9.46%; in experiment [3] it was 17.7%; in experiment [4], 18%; in the experiment on Trypanosoma cruzi it was -2.57%; in experiment [5] it was -3.48%. In addition, the Percent Effect turned out to be 10.3% in [6]; 5.7% in the experiment listed under Homo sapiens; 5.38% in experiment [7]; 11.7% in [8]; 2.63% in [9].
